# KB-V1 MDR tox: KB-V1 MDR subline cytotoxicity; KB-V1 MDR cells viability, CellTiter-Glo, 72 h; Potency, µM (highest dose often 46.1 µM), hits mostly cytotoxic; 3.4% of 400,000 active; AID 1347076; also: % is scaled to controls: 0 for no effect and ±100 for the full control effect; nearly all actives have a fitted effect of over 60% in size
#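 qHTS viability screen in drug-selected KB-V1 MDR cells: 72 h compound treatment at 37 degrees C, ATP luminescence end point.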
# S2 tox: cell viability loss in ATXN counter-screen | S2 cells (HEK-293 line with an ATXN2-luciferase reporter) viability, CellTiter-Fluor protease fluorescence, 24 h | Potency, µM (doses to about 56.7 µM), usual class: cytotoxic | 0.49% of 400,000 active; also: nearly all actives have a fitted effect of over 40% in size
# HT1080NT lethal: kills 2HG-producing HT-1080-NT fibrosarcoma cells; AID 686970; Potency, µM (highest dose often 46.1 µM), for the others: top-dose activity, negative = less viability, usual class: cytotoxic; 1.6% of 360,000 active; HT-1080-NT fibrosarcoma viability, CellTiter-Glo ATP luminescence, 48 h;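 also: NT is the 2HG producing partner of a matched IDH1 knockdown line; 0% = DMSO-treated cells and -100% = media-only wells without cells; nearly all actives have a fitted effect of over 55% in size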
#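 Read-out is CellTiter-Glo luminescence after 10 minutes at room temperature, following 48 hours' compound treatment of HT-1080-NT cells (750 cells/well, RPMI, 5% FBS, 37 degrees C).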
# HT1080 IDH1KD tx: HT-1080 IDH1 knockdown cell toxicity (counter line) | HT-1080 IDH1 knockdown viability, ATP luminescence, 48 h | Potency, µM (doses to about 46.1 µM), for the others: top-dose activity, negative = toxicity, usual class: cytotoxic | 2% of 360,000 active;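 also: 0% = DMSO wells and -100% = cell-free medium wells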
#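 After a 2 h attachment period, IDH1KD HT-1080 cells took pin-transferred compound for 48 h at 37 °C; ATP-based luminescence after 10 min room-temperature reagent incubation reported viability.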
# KB-3-1 tox: KB-3-1 parental cell cytotoxicity | KB-3-1 viability, CellTiter-Glo ATP luminescence, 72 h | Potency, µM (titrated, usually from 46.1 µM), actives largely listed as cytotoxic | 1.4% of 400,000 active | AID 1347075; also: % is scaled to controls: 0 for no effect and ±100 for the full control effect; nearly all actives have a fitted effect of over 60% in size
#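 Luminescent ATP read-out (CellTiter-Glo) measures survival of drug-naive KB-3-1 cells after 72 h compound exposure at 37 °C. Titration series was screened from lowest to highest concentration, with DMSO vehicle plates as background controls.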
# ATXN2 expr inh: inhibitors of ATXN2 expression; HEK-293 ATXN2-luciferase reporter, luminescence, 24 h; Potency, µM (top dose mostly 57 µM), inactives show at the highest dose activity change, negative = inhibition, usual class: inhibitors; 0.72% of 360,000 active; AID 1745845; also: % is scaled to controls: 0 for no effect and ±100 for the full control effect; nearly all actives have a fitted effect of over 55% in size
#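 ATXN2-luciferase reporter cells (luciferase flanked by upstream and downstream ATXN2 gene portions) were treated 24 h at 37 °C with compounds at up to 57 uM. SteadyGlo luminescence gave expression; GF-AFC fluorescence gave viability.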
# The depositor's hits bear a star; i = inactive; ? = inconclusive; nt = no result shown; [ ] = remark or other dose. A selection: hits, their analogues and other compounds. The true share with any hit is near 6.2%. Calls follow the shape of the dose curve; as a rule, active = well fitted curve in the direction sought with a large enough effect; inconclusive = small, poorly fitted or top-dose-only effect, or another doubt; inactive = no such curve, though single readings can be large; an effect the other way counts as inactive or inconclusive. Potency is read from the fitted curve at half-maximal effect.
SMILES,KB-V1 MDR tox,S2 tox,HT1080NT lethal,HT1080 IDH1KD tx,KB-3-1 tox,ATXN2 expr inh
Cc1ccc(NC(=O)CSc2ncnc3ccccc23)cc1S(=O)(=O)N1CCCCC1,i,?,-29%,?,i,?
Cc1ccc(S(=O)(=O)NCc2ccccc2)cc1C(=O)N1CCN(c2ccccc2)CC1,?,i,-3%,1%,15µM*,-11%
COc1ccccc1/C=N/NC(=O)c1cccc(OC(F)(F)C(F)F)c1,i,i,5%,0%,i,-13%
COc1cc(-c2cc3nc(NC4CCCCC4)ccn3n2)cc(OC)c1OC,?,?,18µM*,16µM*,i,-16%
COc1cccc(-c2nc(S(=O)(=O)c3ccccc3)c(N3CCCCC3)o2)c1,i,i,nt,nt,i,-3%
CC(=O)Nc1ccc(NC(=O)CC(C)n2ccc(C)n2)cc1 (stereo not drawn),?,i,nt,nt,i,-3%
CN(C)S(=O)(=O)c1cccc(NC(=O)c2ccc(OC(F)(F)F)cc2)c1,2.6µM*,?,9%,3%,?,?
CCOc1ccccc1Nc1cc(C)nc2ccccc12,?,i,-5%,-15%,i,nt
Cc1cccc(NC(=O)c2ccc(N3CCCCC3)c([N+](=O)[O-])c2)n1,5.2µM*,i,-10%,-5%,?,24%
COc1cc2c3nnc(-c4ccc(F)cc4)c-3cn(Cc3ccccc3F)c2cc1OC,i,i,?,?,15µM*,20µM*
CC(=O)Nc1cccc(Oc2ncnc3scc(-c4ccc(C(C)C)cc4)c23)c1,21µM*,i,?,?,?,12%
CC(=O)C1(C)CCC2C3C=C(C)C4=CC(=O)CCC4(C)C3CCC21C (stereo not drawn),4.6µM*,i,0%,7%,?,0%
CCc1ccccc1N(CC)C(=O)c1cc2c(s1)-c1ccccc1OC2,i,i,nt,nt,i,-38%
CCCc1nc2cccnc2n1C1CCN(C(=O)Cn2nccc2C)CC1,nt,i,nt,nt,nt,nt
COc1ccc(NC(=O)CN(C)C(=O)c2cn(-c3ccccc3)nc2-c2ccc(Cl)cc2)cc1,23µM*,?,?,?,?,?
CCC(C(=O)O)c1ccc(N2Cc3ccccc3C2=O)cc1 (stereo not drawn),nt,i,nt,nt,nt,34%
CC(C(=O)NC1CCCC1)N(C(=O)c1snc(C(N)=O)c1N)c1ccc2c(c1)OCCO2 (stereo not drawn),16µM*,i,-1%,-4%,i,-11%
COc1cc(C=C2C(=O)C=CC2=O)ccc1O,i,nt,15µM*,23µM*,21µM*,13µM*
COc1ccc(C=CC(=O)c2ccc3cc(OC)c(OC)cc3c2)cc1OC,i,nt,-24%,?,?,nt
COCCn1c(C)cc(O)c(C(c2cccc(F)c2)N2CCN(c3ccccc3)CC2)c1=O (stereo not drawn),i,nt,nt,nt,i,nt
Cc1ccccc1CN1C(=O)c2ccccc2Sc2ccc(C(=O)NCCN3CCOCC3)cc21,i,i,-29%,-29%,i,-26%
N#C/C(=C(/O)c1ccc(Br)s1)c1nc2ccccc2[nH]1,?,i,?,?,6.5µM*,-1%
O=C(Cc1ccccc1F)Nc1cc(S(=O)(=O)N2CCOCC2)ccc1N1CCOCC1,i,i,3%[9.24 µM],-5%,i,8%
Cc1cccc(CN2CCN(C3CN(Cc4cn(Cc5ccccc5)nn4)S(=O)(=O)C3)CC2)c1 (stereo not drawn),i,i,?,11%,i,6%
CNC(=O)C[C@H]1C(=O)N(c2ccccc2)C[C@@H]1Cc1ccccc1,i,i,2%,8%,i,-10%
CCC(C(=O)NCCN1CCOCC1)n1nc(C)n2c(cc3sccc32)c1=O (stereo not drawn),i,i,0%,4%,i,-3%
C(=Cc1c[nH]c2ccccc12)c1nccc2ccccc12,?,i,?,?,?,?
Cc1oc(-c2ccc(Cl)cc2)nc1CN1CCCC(C(=O)NCCCN2CCOCC2)C1 (stereo not drawn),18µM*,i,-12%,?,?,-23%

# Screens: PubChem BioAssay, National Center for Advancing Translational Sciences (NCATS)
